The results in this text go back to PubChem BioAssay AID651635 (National Center for Advancing Translational Sciences (NCATS), 2012).

Out of some 400,000 compounds screened, about 1,900 (0.47%) were called active. About 14% were inconclusive and are not listed. The entries come from a sample that favours actives as a whole. Unmarked numbers belong to inactive results. Calls come from the whole dose curve; as a rule, active = well fitted cell-killing curve with a large enough effect; inconclusive = small, poorly fitted or top-dose-only effect, or effect the other way; inactive = no such curve, though single readings can be large or run the other way.
Potency is the fitted concentration of half-maximal effect.

This assay is described as follows: Viability Counterscreen for Primary qHTS for Inhibitors of ATXN expression. Note: nearly all actives have a fitted effect of over 40% in size. The note with it: S2 cells (HEK-293 line with an ATXN2-luciferase reporter) viability, CellTiter-Fluor protease fluorescence, 24 h; series mostly up to 56.7 µM; activity change, negative = cytotoxicity: at the top concentration. The source says:
Spinocerebellar ataxia type 2 (SCA2) is a multisystem neurodegenerative disease caused by a dominantly-acting mutation leading to expansion of a polyQ domain in the ataxin-2 protein (ATXN2). SCA2 patients develop progressive ataxia and later lose function in other neuronal systems. Prominent parkinsonian signs develop in some patients. Similar to many neurodegenerative disorders, no symptomatic or disease-modifying treatments are known.
The primary objective of the proposed research is to identify compounds inhibiting ATXN2 expression and to test them for efficacy in SCA2 mouse models. To this end, we have developed a cell-based assay paired with an in vivo mouse model using identical luciferase expression constructs. This approach takes advantage of an ATXN2-luciferase transgene, with the luciferase gene flanked by the upstream and downstream portions of the ATXN2 gene. This primary assay was tested against the NIH Molecular Libraries Small Molecule Repository (MLSMR).
NIH Chemical Genomics Center [NCGC]
NIH Molecular Libraries Probe Centers Network [MLPCN]
Assay Submitter (PI): Daniel Scoles, University of Utah
PROTOCOL TABLE (as described by Inglese J, Shamu CE and Guy RK. 2007)
SEQUENCE No. (e.g., 1, 2, 3, etc.); […] (e.g., Cells, Incubation, Reagent, etc.); VALUE; DESCRIPTION.
1; Cells; 4 uL; white, solid bottom, 1536-well Greiner assay plate.
2; Incubation; 2 hr; 37 degree C in 5% humidified CO2.
3; Compounds; 23 nL; Kalypsis pintool (Wako USA) equipped with a 1536-well pin head.
4; Incubation; 24 hr; 37 degree C in 5% humidified CO2.
5; Reagent; 1 uL; Gly-Phe-7-Amino-4-trifluoromethylcoumarin.
6; Incubation; 30 min; 37 degree C in 5% humidified CO2.
7; Detection; Fluorescence; ViewLux plate reader (PerkinElmer).
8; Reagent; 3 uL; SteadyGlo luciferase solution (Promega).
9; Incubation; 5 min; room temperature.
10; Detection; Luminescence; ViewLux plate reader (PerkinElmer).
NOTES (numbers refer to Sequence numbers above)
1. S2 cells expressing ATXN2-luciferase reporter were suspended in phenol-red free DMEM and dispensed in assay plates using a Multidrop Combi dispenser (Thermo Fisher Scientific).
2. Assay plates were incubated. Evaporation was prevented by covering assay plates with metal lids containing holes to allow gas diffusion.
3. […] Vehicle-only plates, with DMSO being pin-transferred to columns 5-48, were inserted uniformly at the beginning and the end of each library to monitor and record any shifts in assay performance.
5. 125 uM Gly-Phe-7-Amino-4-trifluoromethylcoumarin (MP Biomedicals) working concentration was used at a final concentration of 25 uM.
7. To assess cell viability; the assay plates were read using the ViewLux high-throughput CCD imager (PerkinElmer), wherein single end-point fluorescence measurement was acquired (excitation 405/10; emission 540/25 nm).
8. Detection reagent SteadyGlo Luciferase (Promega) was added to the assay plate.
10. Luminescence is then measured on the ViewLux imager equipped with a clear emission filter using a 2 sec exposure. All screening operations were performed on a fully integrated robotic system (Kalypsys) containing one RX-130 and two RX-90 anthropomorphic robotic arms (Staubli).
Inglese J, Shamu CE and Guy RK, Reporting data from high throughput screening of small molecule libraries, Nature Chemical Biology, 2007, 3(8): 438-441. doi.org/10.1038/nchembio0807-438.
As for `O=[N+]([O-])c1c(NCCO)cc(Sc2nc3ccccc3s2)c2nonc12`, the Potency was 20 µM (active).

As for `CC[C@H](C)CCCCC(=O)N[C@@H](CCN)C(=O)N[C@H](C(=O)N[C@@H](CCN)C(=O)N[C@H]1CCNC(=O)[C@H]([C@@H](C)O)NC(=O)[C@H](CCN)NC(=O)[C@H](CCN)NC(=O)[C@H](CC(C)C)NC(=O)[C@@H](CC(C)C)NC(=O)[C@H](CCN)NC1=O)[C@@H](C)O`, the “activity change, negative = cytotoxicity” value is -1.3%.

On to `COc1ccc(NC(=O)C2Cc3c(-c4ccc(Cl)cc4)ccnc3O2)cc1` (centres undefined), for which the “activity change, negative = cytotoxicity” value is -34.9%.

As for `O=C(NN=Cc1ccc([N+](=O)[O-])cc1)C1CC1`, the “activity change, negative = cytotoxicity” value was -5.43%.

With `Cc1cc(C)cc(CN2CCc3nnc(C(NS(C)(=O)=O)C(C)C)n3CC2)c1` (centres undefined), the “activity change, negative = cytotoxicity” value is -15.6%.

In the case of `Cc1nnc(N2CCC(C(=O)Nc3ccc(F)cc3)CC2)c2nn(-c3ccc(Cl)cc3)c(C)c12`, the Potency is 20 µM (active).

For `COc1cc(/C=C/C(N)=O)cc(OC)c1OC`, the “activity change, negative = cytotoxicity” value was -12.2%.

In the case of `Cc1ccc(-c2csc(-c3c[nH]c4ccccc34)n2)cc1`, the “activity change, negative = cytotoxicity” value was -12.2%.

In the case of `CCCCCc1c(Cc2ccccc2)ncn1CCc1ccccc1OC`, the Potency was 22.4 µM (active).

Consider `CCc1ccccc1NC(=O)[C@@H]1CCC(=O)N1C1OC(=O)c2c1ccc(OC)c2OC` (some centres undefined), for which the “activity change, negative = cytotoxicity” value was -5.58%.

Consider `CC[C@]1(O)C[C@@H]2CN(CCc3c([nH]c4ccccc34)[C@@](C(=O)OC)(c3cc4c(cc3OC)N(C)[C@H]3[C@@](O)(C(=O)OC)[C@H](OC(C)=O)[C@]5(CC)C=CCN6CC[C@]43[C@@H]65)C2)C1`, for which the Potency is 1 µM (active).

For the compound `COc1ccc(-c2cc(C)nc3nc(N)nn23)cc1`, the “activity change, negative = cytotoxicity” value is 0.852%.

With `CC(C)N=C1CCCC1C(=S)SSC(=S)C1CCCC1=NC(C)C` (centres undefined), the Potency is 0.282 µM (active).

On to `c1ccc(C[C@H]2CNCCN2CCC23CC4CC(CC(C4)C2)C3)cc1`, for which the Potency was 31.6 µM (active).

On to `Oc1[nH]c2ccccc2c1N=Nc1c(F)c(F)c(F)c(F)c1F`, for which the “activity change, negative = cytotoxicity” value is -34.7%.

In the case of `COc1cccc(CN2CCC3(CC2)c2ccccc2[C@@H](NC(=O)c2ccccc2OC)[C@@H]3O)c1`, the “activity change, negative = cytotoxicity” value is -15.1%.

As to `Cc1ccc2nc(NC(=O)c3nc(SCc4ccccc4F)ncc3Cl)sc2c1`, the “activity change, negative = cytotoxicity” value is -29.2%.

With `Cc1ccc(-c2ccnc(-n3ncc(C(=O)N(C)Cc4cccc5ncccc45)c3C3CC3)n2)o1`, the “activity change, negative = cytotoxicity” value is -9.53%.

In the case of `CCCNC(=O)c1cc(C2CCCN(C(=O)c3ccc4c(c3)CCO4)C2)on1` (centres undefined), the “activity change, negative = cytotoxicity” value was -32.5%.

Consider `Cn1c(=O)c2c(ncn2CCc2ccccc2)n(C)c1=O`, for which the “activity change, negative = cytotoxicity” value was -14.3%.

Consider `C#Cc1ccc(NC(=O)C2(C)CCN2C(=O)Cc2ccc(-c3ccccc3)cc2)cc1` (centres undefined), for which the “activity change, negative = cytotoxicity” value is -21.5%.

Consider `O=C(O)c1ccccc1/C=N/Nc1ccc(S(=O)(=O)Nc2ccc(Cl)cc2)cc1[N+](=O)[O-]`, for which the “activity change, negative = cytotoxicity” value is -23.7%.

Turning to `Cc1ccc(NS(=O)(=O)c2cc3c(cc2Br)NC(=O)CO3)cc1C`, the “activity change, negative = cytotoxicity” value is -26.2%.

`CC(=O)Nc1ccc(C=Cc2ccc([N+](=O)[O-])cc2)cc1`: the “activity change, negative = cytotoxicity” value was -4.99%.

In the case of `CCc1nc2c(OCCOc3ccccc3)cccn2c1N(C=O)Cc1ccc(OC)cc1`, the “activity change, negative = cytotoxicity” value is -32%.

Take `CCOC(=O)C1=C(c2ccc(OC)cc2)C(=O)c2ccccc2C1=O`: the Potency was 6.31 µM (active).

Consider `O=C(CSc1ncn[nH]1)NCc1ccc2c(c1)OCO2`, for which the “activity change, negative = cytotoxicity” value was -17%.

In the case of `COc1ccc(C(N)c2csc(NC(=O)Nc3cccc(C(F)(F)F)c3)n2)cc1` (centres undefined), the Potency was 17.8 µM (active).

With `CS(=O)(=O)NC(=O)CCC/C=C\C[C@H]1C(=O)C[C@@H](O)[C@@H]1/C=C/[C@H](O)COc1ccccc1`, the “activity change, negative = cytotoxicity” value was -8.77%.

With `O=C(NCC1Cc2cc(F)cc(-c3cnccn3)c2O1)C1COc2ccccc2O1` (centres undefined), the “activity change, negative = cytotoxicity” value was -9.12%.

On to `Cc1cc(NS(=O)(=O)c2ccc(NC(=O)c3cccnc3)cc2)nc(C)n1`, for which the “activity change, negative = cytotoxicity” value was -27.6%.

Regarding `COc1cncc(-c2cnc3sc(NCCc4ccccn4)nn23)c1`, the “activity change, negative = cytotoxicity” value was 2.53%.

Consider `COCC1CCCN(Cc2ccc3c(c2)CN(C(=O)c2ccnn2C)CCO3)C1` (centres undefined), for which the “activity change, negative = cytotoxicity” value is 2.16%.

On to `O=C1CCN(Cc2ccc(-c3ccccc3)cc2)CCN1Cc1ccccn1`, for which the “activity change, negative = cytotoxicity” value was -0.49%.

On to `CCCc1c2oc(C(=O)O)cc(=O)c2cc2c(=O)cc(C(=O)O)n(CC)c12`, for which the “activity change, negative = cytotoxicity” value was -0.84%.

Take `COC(=O)CCCCCN1C(=O)NC(c2ccc(-c3ccccc3)cc2)C(C(=O)OCc2ccccc2)=C1C` (centres undefined): the “activity change, negative = cytotoxicity” value was -5.84%.

In the case of `Cc1ncc2c(c1CNS(=O)(=O)N(C)C)CCN(C(=O)c1ccccc1F)C2`, the “activity change, negative = cytotoxicity” value was -9.75%.

In the case of `CC(=O)Nc1ccccc1-c1nc(CNC(=O)c2ccc(Cl)cc2)c(C)o1`, the “activity change, negative = cytotoxicity” value was -11.2%.

Consider `COc1ccc2c(c1)CCc1cnc(-n3ncc(C(=O)NCCN4CCOCC4)c3C)nc1-2`, for which the “activity change, negative = cytotoxicity” value is -7.73%.

In the case of `COc1ccc(-c2csc(Nc3cccc(C)n3)n2)cc1OC`, the “activity change, negative = cytotoxicity” value was -29.7%.

For `O=c1cc(COc2cccc(C(F)(F)F)c2)nc2sc3c(n12)CCCC3`, the “activity change, negative = cytotoxicity” value was -33.8%.

With `CCCOc1ccc(F)cc1-c1cc(C(=O)NCc2ccc(F)cc2)[nH]n1`, the “activity change, negative = cytotoxicity” value was -12.6%.

Take `COc1ccccc1OCCNCC(O)COc1cccc2[nH]c3ccccc3c12` (centres undefined): the Potency was 28.2 µM (active).

Consider `C[C@@H]1CN(Cc2ccc3c(c2)CN(Cc2ccc(Oc4ncccn4)cc2)CCO3)C[C@H](C)O1`, for which the “activity change, negative = cytotoxicity” value is -1.79%.

Consider `Cc1oc(-c2cccc(NC(=O)c3ccccc3)c2)nc1CNC(=O)c1cnc2ccccn2c1=O`, for which the “activity change, negative = cytotoxicity” value was -18.1%.

`O=C(Nc1ccccc1Cl)/C(Cl)=C(\Cl)S(=O)c1ccccc1` (centres undefined): the Potency was 3.55 µM (active).

As for `CC(=O)Nc1cc(C(=O)N2CCc3c(Cl)cccc3C2)cc2ncn(CCc3ccccn3)c12`, the “activity change, negative = cytotoxicity” value is -11.4%.

Take `COC(=O)c1nn(-c2cccc(Cl)c2)ccc1=O`: the “activity change, negative = cytotoxicity” value was 5.56%.

On to `COc1cc(=O)n2c(c1C(=O)NC(C)c1ccco1)CCN(Cc1cc(C)cc(C)c1)CC2` (centres undefined), for which the “activity change, negative = cytotoxicity” value was -1.1%.
